The values below come from the supplement of paper PMC12067093, “Discovery and optimisation of a covalent ligand for TRIM25 and its application to targeted protein ubiquitination” (Chemical Science, 2025).

The target in this experiment is SLTM_Q9NWH9_107_KHEADELSGDASVEDDAFIKDCELENQEAHEQDGNDELK (UniProt Q9NWH9). The experiment in a line: probe-labelled cysteine peptide fold change vs DMSO (competition) (log2 fold change); higher = less target engagement (more negative = stronger competition). The following applies: THP-1, incubation time: 4 h.
Chain of UniProt Q9NWH9 (Q9NWH9 whole entry, looked up): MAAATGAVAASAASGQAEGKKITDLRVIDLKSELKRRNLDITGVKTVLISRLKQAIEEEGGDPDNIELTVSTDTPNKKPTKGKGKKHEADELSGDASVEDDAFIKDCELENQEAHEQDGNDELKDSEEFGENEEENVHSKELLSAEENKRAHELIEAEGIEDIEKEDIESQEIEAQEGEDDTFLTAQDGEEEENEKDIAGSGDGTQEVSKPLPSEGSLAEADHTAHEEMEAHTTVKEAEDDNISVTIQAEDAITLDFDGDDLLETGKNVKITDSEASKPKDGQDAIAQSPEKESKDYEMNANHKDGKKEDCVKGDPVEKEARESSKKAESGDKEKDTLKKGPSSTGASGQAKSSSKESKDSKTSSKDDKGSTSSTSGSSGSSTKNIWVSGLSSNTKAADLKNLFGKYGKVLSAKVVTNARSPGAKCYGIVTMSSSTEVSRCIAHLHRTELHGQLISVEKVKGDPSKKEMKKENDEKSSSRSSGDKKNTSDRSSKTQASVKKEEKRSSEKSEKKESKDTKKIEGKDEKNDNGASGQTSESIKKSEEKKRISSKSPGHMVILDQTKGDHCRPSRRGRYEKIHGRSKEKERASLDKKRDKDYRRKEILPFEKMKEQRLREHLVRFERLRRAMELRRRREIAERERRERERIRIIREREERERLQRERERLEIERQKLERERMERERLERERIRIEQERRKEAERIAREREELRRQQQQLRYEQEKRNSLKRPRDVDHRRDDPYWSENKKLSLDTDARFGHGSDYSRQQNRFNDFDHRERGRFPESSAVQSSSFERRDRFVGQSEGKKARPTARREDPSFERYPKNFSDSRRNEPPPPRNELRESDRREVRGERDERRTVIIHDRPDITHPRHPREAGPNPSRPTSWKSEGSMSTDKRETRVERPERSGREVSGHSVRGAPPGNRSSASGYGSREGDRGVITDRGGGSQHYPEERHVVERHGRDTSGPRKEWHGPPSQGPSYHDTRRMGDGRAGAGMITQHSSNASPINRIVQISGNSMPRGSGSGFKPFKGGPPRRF

Targets with the largest changes are over-represented here; the source holds about 21,000 in all.
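Also: competitive profiling in live THP-1 cells: cysteine peptides tagged with an iodoacetamide desthiobiotin (IA-DTB) probe, intensity after compound treatment relative to DMSO-treated cells.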

With `Cc1cc(C(=O)N2CCCN(C(=O)CCl)CC2)ccc1-c1ccccc1` [compound 10], the “probe-labelled cysteine peptide fold change” value runs as follows: (10 µM) 0.0217; (50 µM) -1.37.
